For experiment [1], the system named is Human papillomavirus type 1a protein E7 (residues 44-93). The experiment in a line: HPV1a E7 fragment binders on microarrays, primary screen, biochemical, small-molecule microarray, residues 44-93, 635 nm fluorescence (AID 1108).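 Further: E7 fragment applied at 1 µg/mL in TBST for 1 h at 4 C; score combines spot fluorescence with its signal to noise ratio.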 As to conditions: small-molecule microarray binding, fluorescence 635 nm; higher = more signal.
Experiment [2] is described as follows: modulators of HCV replicon luciferase signal, primary screen, HCV replication inhibitor project, Huh7 cells, luciferase reporter (AID 1109).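 Further: huh7 hepatoma cells harbouring a luciferase neomycin HCV replicon reporter; luciferase luminescence as measure of HCV replicon replication; test concentration not given here.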 As to conditions: 48 h, higher = more signal.
The target of experiment [3] is Left-right determination factor 2 (Homo sapiens) (UniProt O00292). Nature of the experiment: LEFTY2 binders on small-molecule microarrays, primary screen, biochemical, small-molecule microarray, 635 nm fluorescence scan (AID 1110). As to conditions: LEFTY2 binding, higher = more signal.
Left-right determination factor 2 (Homo sapiens), sequence (O00292 whole entry, looked up): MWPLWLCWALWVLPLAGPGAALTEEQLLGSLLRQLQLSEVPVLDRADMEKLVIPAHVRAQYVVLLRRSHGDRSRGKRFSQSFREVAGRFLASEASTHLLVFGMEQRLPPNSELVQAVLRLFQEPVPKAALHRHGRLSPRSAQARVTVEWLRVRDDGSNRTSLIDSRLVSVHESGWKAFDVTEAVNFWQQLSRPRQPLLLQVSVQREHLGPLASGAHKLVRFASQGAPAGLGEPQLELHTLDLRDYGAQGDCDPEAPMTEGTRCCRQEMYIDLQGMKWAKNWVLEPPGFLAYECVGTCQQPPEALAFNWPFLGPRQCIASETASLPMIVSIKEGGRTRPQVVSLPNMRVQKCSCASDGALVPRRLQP
Experiment [4] deals with Calmodulin-1 (Homo sapiens) (UniProt P0DP23). Nature of the experiment: CALM1 binders on microarrays, EGTA buffer, profiling panel, biochemical, small-molecule microarray, Cy5-labelled CALM1 (AID 1111).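 Further: labelled calmodulin applied in Tris saline Tween buffer holding calcium plus EGTA and DTT.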 The settings on record: Cy5-CALM1 binding fluorescence, higher = more signal.
For experiment [5] the target is unchanged. The experiment in a line: calcium-bound CALM1 binders on microarrays, profiling panel, artefact control for SMM control-protein annotation, biochemical, small-molecule microarray, Cy5-labelled CALM1, plus calcium (AID 1112).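 Further: score merges spot fluorescence with signal to noise from triplicate slides.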 As to conditions: Cy5-CALM1 binding fluorescence, higher = more signal.
Experiment [6] can be described thus: small-molecule microarray binders of probe aWnt5a, primary screen, biochemical, biotinylated probe, 635/667 nm fluorescence (AID 1113).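 Further: score merges 667 nm fluorescence intensity with signal-to-noise per printed feature.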 As to conditions: higher = more signal.
The nature of experiment [7]: small-molecule microarray binders of probe aShh, primary screen, biochemical, biotinylated probe, 635/667 nm fluorescence (AID 1114).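 Further: probe is biotin-labelled aShh protein from a stem cell growth factor screen; measures binding of labelled protein to compounds printed on the slide; score merges feature fluorescence at 667 nm with signal-to-noise.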 The settings on record: higher = more signal.
Experiment [8] in a line: small-molecule microarray binders of probe aNog, primary screen, biochemical, biotinylated probe, 635/667 nm fluorescence (AID 1115).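 Further: probe is biotinylated aNog protein used at 0.15 µg/mL for 1 h at 4 C; z-score combines 667 nm fluorescence of each spot with its signal to noise.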 The settings on record: higher = more signal.
For experiment [9], the target named is Torsin-1A-interacting protein 1 (Homo sapiens) (UniProt Q5JTV8). Nature of the experiment: LAP1 binders from COS7 cell lysate, primary screen, small-molecule microarray, 635/667 nm fluorescence (AID 1116). As to conditions: COS7-hLAP1 lysate binding, 635 nm fluorescence, higher = more signal.
Torsin-1A-interacting protein 1 (Homo sapiens), sequence (Q5JTV8 whole entry, looked up): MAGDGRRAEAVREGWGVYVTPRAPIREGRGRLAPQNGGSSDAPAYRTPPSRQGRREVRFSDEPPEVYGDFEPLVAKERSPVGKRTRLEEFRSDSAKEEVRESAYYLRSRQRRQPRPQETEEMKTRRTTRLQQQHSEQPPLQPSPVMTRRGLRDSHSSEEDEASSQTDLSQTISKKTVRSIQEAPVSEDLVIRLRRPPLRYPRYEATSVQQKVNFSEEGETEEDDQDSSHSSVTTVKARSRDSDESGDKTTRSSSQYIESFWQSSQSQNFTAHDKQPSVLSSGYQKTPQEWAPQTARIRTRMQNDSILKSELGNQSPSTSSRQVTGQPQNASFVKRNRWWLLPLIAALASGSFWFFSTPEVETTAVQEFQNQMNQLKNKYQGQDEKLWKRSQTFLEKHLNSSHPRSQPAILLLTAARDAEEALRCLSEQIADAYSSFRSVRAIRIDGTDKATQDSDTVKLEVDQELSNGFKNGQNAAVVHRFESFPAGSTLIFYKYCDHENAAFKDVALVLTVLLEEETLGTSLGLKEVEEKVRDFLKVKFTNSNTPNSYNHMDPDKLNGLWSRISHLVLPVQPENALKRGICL
For experiment [10], the target named is Alpha-bungarotoxin (Bungarus multicinctus) (UniProt P60615). The experiment in a line: alpha-bungarotoxin binders on microarray, profiling panel, artefact control for SMM control protein annotation, biochemical, small-molecule microarray, Alexa647 label, 635/667 nm fluorescence (AID 1117). As to conditions: alpha-BTX-A647 binding fluorescence, higher = more signal.
Alpha-bungarotoxin (Bungarus multicinctus), sequence (P60615 whole entry, looked up): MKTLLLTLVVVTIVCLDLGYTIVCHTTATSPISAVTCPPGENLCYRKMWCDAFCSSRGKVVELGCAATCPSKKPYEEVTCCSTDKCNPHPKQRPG

As for `CCOC(=O)C[C@H]1[C@H](OC(=O)c2ccc(-c3ccccc3)cc2)[C@@H](NC(=O)CC(C)C)c2cc(OCCCO)ccc2N1C(=O)c1ccc2ccccc2n1`, the composite z-score is 0.903 in experiment [1]; 0.218 in experiment [3]; 0.326 in experiment [4]; -0.631 in experiment [5]; -0.0678 in experiment [6]; 0.0723 in experiment [7]. Also, the composite z-score is 0.39 in experiment [8], -0.289 in [9] and 0.0623 in experiment [10]. The compound also returned a z-score in [2] of -1.3.

Take `CC1CC/C=C\[C@H]2OC34C=CCN(c5ccc(Cl)cc5)C(=O)[C@H]3N(C(C)CO)C(=O)[C@]4(C)C2C(=O)O1` (stereo not given in full): the composite z-score in experiment [1] was -0.815; in experiment [3] it was -0.707; in [4] it was 0.253; in experiment [5], -0.141; in experiment [6], -0.124; in experiment [7], -0.289. In addition, the values for the composite z-score in [8], in experiment [9] and in experiment [10] were -0.0133, 0.0045 and -0.664, respectively. In experiment [2], this compound had a z-score of -1.16.

Consider `O=c1cccc(-c2ccc([N+](=O)[O-])cc2)o1`, for which the composite z-score in [1] is 0.79; in experiment [3], 0.37; in [4], -0.273; in experiment [5] it was -0.389; in experiment [6] it was 0.0775; in experiment [7], 0.199. The composite z-score in [8] was -0.208; in [9] it was 1.11; in [10], 0.38. The compound also registered a z-score in [2] of -0.885.

Regarding `CCOC(=O)C1=CC[C@@H](c2ccccc2)N(S(=O)(=O)c2ccc(C)cc2)[C@H]1c1ccccc1`, the composite z-score in experiment [1] was 1.1; in experiment [3], 0.0056; in experiment [4], 0.578; in [5], 0.626; in experiment [6], 0.0037; in [7] it was -0.138. The composite z-score in experiment [8] is -0.0496; in [9], 0.46; in [10], 0.995. The z-score in experiment [2] is -0.667.

For `COC(=O)C1=CC(CCCO)=CC(c2cccs2)N(Cc2cccc(OC(F)(F)F)c2)C=C1C(=O)OC` (stereo not given), the composite z-score in experiment [1] was 0.91; in experiment [3], 0.151; in experiment [4], 2.05; in [5] it was 0.804; in [6], -0.0194; in experiment [7], 0.0121. For the same compound, the composite z-score in experiment [8] was 0.145; in [9], 2.41; in experiment [10] it was 1.02. This compound showed a z-score in experiment [2] of -1.88.

For the compound `CCCCC=C[C@@H](NC(=O)OCc1ccccc1Cl)c1ccccc1`, the composite z-score in [1] came out at 1.4; in experiment [3], 0.39; in experiment [4], 1.35; in experiment [5], 1; in [6], 1.08; in experiment [7], 1.97. Also, the composite z-score was 3.06 in experiment [8], 0.28 in experiment [9] and 0.922 in experiment [10]. This compound also registered a z-score in [2] of -0.0468.

Turning to `COC(=O)[C@@]1(Cc2ccc(OC)cc2)[C@H]2c3cc(C(=O)N4CCCC4)n(CCO)c3C[C@H]2CN1C(=O)c1ccccc1`, the composite z-score in experiment [1] is 1.1; in experiment [3], -0.352; in experiment [4], 0.841; in experiment [5], 0.173; in experiment [6], 0.433; in experiment [7], 0.305. For the same compound, the figures for the composite z-score in experiment [8], in experiment [9] and in experiment [10] were 1.85, 1.47 and 0.365, respectively. The same compound came in with a z-score in experiment [2] of -0.474.

Turning to `N[C@@H](Cc1ccccc1)C(=O)NCc1cn(Cc2ccccc2)nn1`, the composite z-score in experiment [1] was -0.132; in [3], 0.167; in experiment [4], -0.761; in experiment [5] it was -0.232; in experiment [6], -0.119; in [7], -0.0904. The composite z-score is -0.245 in [8], 0.775 in experiment [9] and 1.11 in [10]. Besides, in experiment [2], the z-score is 0.0943.

Take `COC(=O)C1(CC(C)C)C=C2C(=C(c3ccccc3)C(=O)C2C)CN1` (stereo not given): the composite z-score in experiment [1] is -0.518; in experiment [3], -0.844; in experiment [4], -0.0555; in experiment [5] it was 0.358; in experiment [6], 0.554; in [7], 0.538. Besides, the composite z-score in experiment [8] was 0.689; in [9], 1.09; in experiment [10], -0.194. In experiment [2], this compound returned a z-score of -1.33.

Turning to `CCCCC(CC)C(O)C1C=CC2C(=O)N(c3ccccc3)C(=O)C2N1Nc1ccccc1F` (stereo not given), the composite z-score is 1.41 in [1]; -0.285 in experiment [3]; 0.0117 in experiment [4]; -0.264 in experiment [5]; 0.0768 in experiment [6]; 0.341 in experiment [7]. The composite z-score in experiment [8] was 1.1; in experiment [9] it was 0.928; in [10], -0.176. In [2], this compound registered a z-score of -0.508.

With `O=C(NCCN1CCOCC1)[C@@H]1c2ccccc2C(=O)N(C2Cc3ccccc3C2)[C@H]1c1ccc(CO)cc1`, the composite z-score is 1.4 in experiment [1]; -1.57 in experiment [3]; -0.472 in experiment [4]; -0.301 in experiment [5]; -0.23 in [6]; -0.13 in experiment [7]. Further, the composite z-score was -0.447 in experiment [8], 0.554 in experiment [9] and 0.776 in [10]. In [2], this compound displayed a z-score of -1.42.

Consider `COCCOC(=O)N1C(=O)[C@@]2(c3cc(C#CCC(C(=O)OC)C(=O)OC)ccc31)[C@H](c1ccc(OCCO)cc1)N1[C@H](c3ccccc3)[C@H](c3ccccc3)OC(=O)[C@H]1[C@@H]2C(=O)N1CCc2cc(OC)c(OC)cc2C1`, for which the composite z-score was 1.42 in [1]; 0.52 in experiment [3]; 1.01 in experiment [4]; 0.182 in [5]; -0.072 in experiment [6]; 0.123 in experiment [7]. The results for the composite z-score in [8], in [9] and in experiment [10] were 0.353, 1.05 and 1.68, respectively. The same compound returned a z-score in experiment [2] of -0.919.

`CC1CC/C=C\[C@H]2OC34C=CCN(c5ccc6ccccc6c5)C(=O)[C@H]3N(CCCO)C(=O)[C@@H]4C2C(=O)O1` (stereo not given in full): the composite z-score was -0.499 in experiment [1]; -1.85 in experiment [3]; -0.568 in [4]; -0.028 in [5]; -0.287 in experiment [6]; -0.291 in experiment [7]. Also, the composite z-score in experiment [8] was -0.285; in experiment [9] it was -0.406; in experiment [10], -0.905. Also, the z-score in experiment [2] is 0.197.

Source of the values: PubChem BioAssay.
